# Hits are enriched below; roughly 7.9% of the tested compounds scored in any of these assays.
# KB-V1 cytotox: kills drug-selected multidrug resistant KB-V1 cells; KB-V1 MDR cells viability, CellTiter-Glo, 72 h; Potency, µM (top dose mostly 46.1 µM), hits mostly cytotoxic; actives 3.4% (n = 400,000); AID 1347076; further: on the % scale 0 is the no-effect control and ±100 the full control effect; nearly all actives have a fitted effect of over 60% in size
#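 In this primary screen, KB-V1 cells overexpressing P-gp are incubated with library compounds (lowest to highest concentration) for 72 h at 37 degrees C before a luminescent ATP viability read.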
# SW480 rereplic: induces DNA re-replication in SW480 colon adenocarcinoma cells; SW480 DNA re-replication, Hoechst DNA content imaging, 48 h; Potency, µM (highest dose often 46.1 µM), for inactives: at the top dose re-replication activation, hits mostly activators; actives 1.8% (n = 340,000); AID 624297; further: % of control where 0% means no effect; nearly all actives have a fitted effect of over 55% in size
#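 SW480 cells exposed to compounds for 48 hr at 37 C, 5% CO2, then Hoechst-stained 40 min. Nuclear DNA content imaged by fluorescence scanning (405 nm excitation, 500-530 nm emission); re-replication scored as increased high-intensity nuclei.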
# HT1080NT lethal: kills 2HG-producing HT-1080-NT fibrosarcoma cells; HT-1080-NT fibrosarcoma viability, CellTiter-Glo ATP luminescence, 48 h; Potency, µM (series often up to 46.1 µM), inactives show top-dose activity, negative = less viability, most hits filed as cytotoxic; actives 1.6% (n = 360,000);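 further: NT is the 2HG producing partner of a matched IDH1 knockdown line; 0% = DMSO-treated cells and -100% = media-only wells without cells; nearly all actives have a fitted effect of over 55% in size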
#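 HT-1080-NT; 750 cells/well; 5% FBS RPMI; 48 h compound, 37 degrees C; CellTiter-Glo luminescence; curve fitting and curve-class assignment.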
# MCF10A rereplic: induces DNA re-replication in MCF 10a normal breast cells; Potency, µM (series often up to 46.1 µM), inactives show at the highest dose activity, positive = re-replication, hits mostly activators; MCF 10A DNA re-replication, Hoechst nuclear intensity, 48 h; actives 2.9% (n = 350,000); further: % of control where 0% means no effect; nearly all actives have a fitted effect of over 50% in size
# HT1080 IDH1KD tx: kills HT-1080 cells with IDH1 knockdown | HT-1080 IDH1 knockdown viability, ATP luminescence, 48 h | Potency, µM (top dose mostly 46.1 µM), inactives show top-dose activity, negative = toxicity, usual class: cytotoxic | actives 2% (n = 360,000);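 further: 0% = DMSO wells and -100% = cell-free medium wells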
#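 Assay cells: HT-1080 with IDH1 knockdown, 750 per well, RPMI/5% FBS. Exposure: 48 h at 37 °C following 2 h pre-incubation. Read: CellTiter-Glo luminescence; fitted concentration-response, curve class assigned.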
# KB-3-1 cytotox: KB-3-1 parental cell cytotoxicity | KB-3-1 viability, CellTiter-Glo ATP luminescence, 72 h | Potency, µM (titrated, usually from 46.1 µM), usual class: cytotoxic | AID 1347075 | actives 1.4% (n = 400,000); further: on the % scale 0 is the no-effect control and ±100 the full control effect; nearly all actives have a fitted effect of over 60% in size
#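 72 h, 37 °C compound treatment of KB-3-1 parental cells; CellTiter-Glo added, 10 min, luminescence read. Data corrected against DMSO-only plates and normalized before curve fitting.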
# Starred values were filed as active, the others as inactive; i = inactive; ? = inconclusive; / = no result given; [ ] = dose if it differs, or a comment. The call rests on the fitted dose curve; in most records, active means well fitted curve in the direction sought with a large enough effect; inconclusive means small, poorly fitted or top-dose-only effect, or another doubt; inactive means no such curve, though single readings can be large; an effect the other way counts as inactive or inconclusive. Potency means the concentration at half of the fitted maximal effect.
SMILES,KB-V1 cytotox,SW480 rereplic,HT1080NT lethal,MCF10A rereplic,HT1080 IDH1KD tx,KB-3-1 cytotox
O=C(NCc1ccccc1Cl)[C@H]1CCCN1C(=O)[C@H]1CCCN1C(=O)c1cccc2ccccc12,i,/,-1.3%,/,0.1%,i
COc1ccccc1NCC(=O)N/N=C(\C)c1cccs1,i,-24.1%,2.5%,0.4%,3.1%,i
O=C(c1cccc(F)c1)N1CCN(c2cccc(Cl)c2)CC1,11.6µM*,?,?,?,14.6µM*,20.6µM*
COc1nnc(-c2ccc(N3CCCCC3)c(NC(=O)c3ccc(Cl)cc3)c2)c2ccccc12,i,/,/,/,/,?
COc1cc2nc(NCCCN3CCN(C)CC3)n3nc(-c4ccccc4)nc3c2cc1OC,?,?,16.4µM*,13µM*,?,?
CC1(C)Cc2nc3oc4c(=O)n(CC(=O)Nc5cccc(Cl)c5)cnc4c3cc2CO1,i,18.4µM*,5.5%,12.2%,7.6%,i
c1ccc(-c2nnc(-c3ccccn3)nc2NC2CCCCC2)cc1,?,?,?,10.3µM*,?,16.4µM*
COC(=O)c1ccccc1NC(=O)C1CC(c2ccccc2O)=NO1 (configuration not stated),i,0.4%,-2.2%,-8.3%,?,i
O=C(NCCC1CCCCN1S(=O)(=O)c1ccc(F)cc1)C(=O)NCc1ccncc1 (configuration not stated),i,0.2%,11.6%,15.3%,13.2%,i
O=C(c1ccc(Cl)cc1)N1CCN(c2ccc(F)cc2)CC1,16.4µM*,-6.6%,-1.6%,4.6%,12.6%,i
COc1cc(-c2ccc(NC(=O)c3ccc(C)cc3)c(OC)c2)ccc1NC(=O)c1ccc(C)cc1,i,2.59µM*,6.1%,1.64µM*,6.9%,i
O=C(COC(=O)COc1ccc(Cl)cc1)Nc1cccnc1Cl,i,/,-0.2%,/,3.2%,i
Cc1nn2c(nc(N3CCCCC3)c3ccccc32)c1C=O,i,-1.4%,?,2.0%,-24.7%,i
O=C(COc1ccc2c(-c3ccccc3)cc(=O)oc2c1)NCc1ccccn1,i,-13.4%,6.2%,3.5%,8.4%,i
O=[N+]([O-])c1cc(S(=O)(=O)NCCN2CCOCC2)ccc1Sc1nnnn1-c1ccccc1,i,14.6µM*,?,?,?,13µM*
Cc1cccc(Oc2ccc3c(c2)Oc2ccccc2NC3=O)c1,i,/,/,/,/,i
COc1ccc(/C=N/NC(=O)c2c(C)nc3ccc(Br)cn23)cc1OC,i,42.6%,?,?,4.61µM*,i
Cn1c(SCC(=O)NC2CCCCC2)nnc1-c1ccccc1F,i,9.2µM*,1.4%,-20.3%,11.5%,i
O=C(NC(Cc1ccccc1)c1nc2ccccc2[nH]1)c1ccc(Cl)c([N+](=O)[O-])c1 (configuration not stated),i,?,20.6µM*,?,?,i
COc1cccc(C2CC(=O)Nc3c2c(=O)nc2c(C)cccn32)c1OC (configuration not stated),?,/,/,/,/,i
O=C(NCc1cccnc1)C(=O)NCC(c1ccco1)N1CCN(c2ccccc2)CC1 (configuration not stated),9.2µM*,?,12.5%,4.3%,6.0%,i
COc1cccc(-n2c(C)nc3c(cnn3-c3ccc(C)c(C)c3)c2=O)c1,i,/,/,/,/,?
CC1=NN(C(=O)c2ccc(Cn3cc(Br)c([N+](=O)[O-])n3)o2)C(O)(C(F)(F)F)C1 (configuration not stated),i,10.3µM*,-24.5%,-1.7%,-12.7%,i
CSc1ccc(C(=O)C2CCCN(C(=O)CCn3cncn3)C2)cc1 (configuration not stated),i,-5.9%,9.0%,0.4%,16.8%,i
